In PubChem BioAssay (NCATS):
Values joined by “and” are separate entries in the source; they are usually repeats but may differ in a detail not shown here. Identical values can stand only once. Records with an inconclusive call do not appear. Active and inactive are the calls of the source. Unless noted, calls come from the whole dose curve; as a rule, active = well fitted curve in the direction sought with a large enough effect; inconclusive = small, poorly fitted or top-dose-only effect, or another doubt; inactive = no such curve, though single readings can be large; an effect the other way counts as inactive or inconclusive.

Columns and labels:
[1] = AP1 Signaling Pathway (AID 357; active = well fitted curve in either direction with a large enough effect, not every such curve was filed as active;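 note: ME-180 reporter cells stimulated with EGF at its EC50 level; % is set by controls: 0 for no effect and ±100 for the full control effect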); details: ME-180 AP-1-bla reporter, EGF-induced, beta-lactamase ratio, 5 h
In short: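 Titration-series screen for positive or negative modulators of EC50 EGF-induced signaling in ME-180 cells carrying an AP-1-driven beta-lactamase reporter. After 5 hours at 37 degrees Celsius, CCF4 460nm/530nm emission ratio gave %Activity; AC50 values derived.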

[2] = NFAT Signaling Pathway (AID 444; active = well fitted curve in either direction with a large enough effect, not every such curve was filed as active;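 note: carbachol stimulus at about its EC50 of 1 µM final; % is set by controls: 0 for no effect and ±100 for the full control effect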); details: Jurkat NFAT-bla M1, carbachol, beta-lactamase ratio, 5 h
In short: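 Jurkat cells carrying an NFAT-driven β-lactamase reporter and co-transfected muscarinic M1 receptor were treated with compound plus carbachol (1 uM final, an EC50 level) for 5 h at 37 °C. CCF4 loading followed for 1 h at RT; 460/530 nm ratio gave %activity.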

[3] = Stat Signaling Pathway (AID 446; active = well fitted curve in either direction with a large enough effect, not every such curve was filed as active;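 note: ME-180 cervical cancer cells given 40 pM IL-6 alongside compound; SIE-controlled beta-lactamase reporter measured as 460/530 nm FRET emission ratio; % is set by controls: 0 for no effect and ±100 for the full control effect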); details: ME-180 (cervical carcinoma) SIE beta-lactamase reporter, IL-6 stimulated, 5 h
In short: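 Compound effects on IL-6-induced STAT reporter activity were measured in ME-180 cells. After overnight culture, cells were co-treated with 40 pM IL-6 for 5 hrs before beta-lactamase substrate loading at room temperature.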

[4] = biological target: Glucocorticoid receptor (Homo sapiens) (UniProt P04150); assay: GR-GFP Redistribution (AID 450;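 active = compounds whose dose series gives a full or clear partial fitted curve of increased nuclear translocation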; note: potency is the fitted concentration of half-maximal effect); details: U2OS GR-GFP nuclear translocation, laser cytometry, 2 h
Glucocorticoid receptor (Homo sapiens), sequence (P04150 whole entry, looked up, the tested form may be a part): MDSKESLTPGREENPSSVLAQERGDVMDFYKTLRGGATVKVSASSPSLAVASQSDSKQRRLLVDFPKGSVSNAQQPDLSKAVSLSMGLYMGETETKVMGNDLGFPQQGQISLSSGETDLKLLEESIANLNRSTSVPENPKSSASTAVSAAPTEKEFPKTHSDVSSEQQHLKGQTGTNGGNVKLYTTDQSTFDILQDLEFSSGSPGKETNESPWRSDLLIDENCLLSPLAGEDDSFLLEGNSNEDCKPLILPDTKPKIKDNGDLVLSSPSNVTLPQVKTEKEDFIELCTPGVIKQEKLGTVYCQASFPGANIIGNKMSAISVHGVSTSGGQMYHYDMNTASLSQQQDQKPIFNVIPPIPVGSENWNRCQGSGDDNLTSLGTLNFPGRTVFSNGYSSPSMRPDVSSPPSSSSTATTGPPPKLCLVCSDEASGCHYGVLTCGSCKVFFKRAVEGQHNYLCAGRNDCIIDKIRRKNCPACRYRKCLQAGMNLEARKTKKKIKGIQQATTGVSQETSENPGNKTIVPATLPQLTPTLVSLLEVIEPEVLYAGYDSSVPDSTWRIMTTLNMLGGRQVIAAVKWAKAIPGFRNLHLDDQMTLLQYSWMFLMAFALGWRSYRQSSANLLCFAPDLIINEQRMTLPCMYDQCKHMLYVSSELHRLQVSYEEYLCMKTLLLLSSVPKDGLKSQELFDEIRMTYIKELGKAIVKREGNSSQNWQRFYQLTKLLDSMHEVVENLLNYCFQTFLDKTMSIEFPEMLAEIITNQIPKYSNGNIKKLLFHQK

[5] = biological target: Glucocorticoid receptor (Homo sapiens) (UniProt P04150); assay: GR-EFC Redistribution (AID 451; calls by dose curve; note: potency is the fitted concentration of half-maximal effect); details: CHO-K1 GR-EFC translocation, beta-gal luminescence, 2 h
In short: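 CHO-K1 cells stably expressing nuclear-localized β-gal enzyme acceptor and GR fused C-terminally to the enzyme donor fragment; ligand-driven nuclear translocation restores β-gal by complementation. Compounds titrated up to 46 uM final, 2 h at 37 °C; luminescence read.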

[6] = biological target: Mitogen-activated protein kinase 10 (Mus musculus) (UniProt Q61831); assay: JNK3 AlphaScreen Assay (AID 530; active = well fitted curve in either direction with a large enough effect, not every such curve was filed as active;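 note: kinase came from lysate of stimulated human HepG2 cells; signal reports phosphorylation of biotinylated GST-cJun 1-79 at Ser73 with 10 µM ATP; % is set by controls: 0 for no effect and ±100 for the full control effect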); details: JNK3 lysate, c-Jun phosphorylation; series mostly up to 57.1 µM
In short: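 Biotinylated GST-cJun(1-79) served as substrate for JNK3 in HepG2 lysates stimulated with IL-1beta and TNF-alpha. ATP was 10 uM final, pH 7.6. Ser73 phosphorylation was quantified by AlphaScreen (680 nm excitation).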

[7] = biological target: 3',5'-cyclic-AMP phosphodiesterase 4B (Homo sapiens) (UniProt Q07343); assay: qHTS Assay for Inhibitors of PDE-IV (AID 607; active = well fitted activation curve with a large enough effect in the main read-out, with a control signal flat, not every such curve was filed as active; note: % of control where 0% means no effect); details: HEK293 ACTOne CNG channel cells, membrane potential fluorescence; series mostly up to 22.9 µM
3',5'-cyclic-AMP phosphodiesterase 4B (Homo sapiens), sequence (Q07343 whole entry, looked up): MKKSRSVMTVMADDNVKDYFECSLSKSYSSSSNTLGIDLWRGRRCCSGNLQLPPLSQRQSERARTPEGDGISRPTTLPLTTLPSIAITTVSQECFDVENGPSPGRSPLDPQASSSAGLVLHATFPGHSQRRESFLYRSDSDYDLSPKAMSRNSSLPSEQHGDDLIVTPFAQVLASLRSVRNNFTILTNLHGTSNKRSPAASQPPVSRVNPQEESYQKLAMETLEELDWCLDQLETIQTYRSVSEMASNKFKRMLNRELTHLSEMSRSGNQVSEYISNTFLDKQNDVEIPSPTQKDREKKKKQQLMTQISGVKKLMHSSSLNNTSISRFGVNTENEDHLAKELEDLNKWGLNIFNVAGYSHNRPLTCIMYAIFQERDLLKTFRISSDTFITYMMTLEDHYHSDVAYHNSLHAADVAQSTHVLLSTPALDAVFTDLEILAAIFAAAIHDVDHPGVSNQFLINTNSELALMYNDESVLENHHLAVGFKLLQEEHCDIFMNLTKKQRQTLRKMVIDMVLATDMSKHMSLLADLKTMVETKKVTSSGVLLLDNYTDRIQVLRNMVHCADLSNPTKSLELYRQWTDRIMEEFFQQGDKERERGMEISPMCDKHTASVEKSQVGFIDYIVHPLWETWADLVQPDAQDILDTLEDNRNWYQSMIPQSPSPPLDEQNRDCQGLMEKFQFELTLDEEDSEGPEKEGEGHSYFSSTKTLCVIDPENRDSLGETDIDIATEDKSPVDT
In short: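 ACTOne HEK293 cells carry a modified cAMP-gated CNG channel and express endogenous PDE4; plated 1000 cells/well, compounds up to 22.9 uM final. Membrane-potential dye fluorescence (ex 535/em 590) was read; parental cells received 10 uM forskolin + 100 uM RO 20-1724.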

[8] = qHTS Assay for Lipid Storage Modulators (AID 1519; calls by dose curve); details: Drosophila S3 cells, BODIPY lipid droplet/cell ratio, laser cytometry, cells loaded with oleic acid; for activity change, negative = inhibition: at 25.7 µM (top of the series)
In short: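 Cells seeded at 5,000 per well were treated with compounds over a concentration series and loaded with oleic acid (400 uM, as added). Lipid droplet fluorescence (488 nm excitation, 500-530 nm channel) was read by laser-scanning cytometry and normalized to 20 uM Triacsin C.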

[9] = biological target: Ubiquitin carboxyl-terminal hydrolase 1 (Homo sapiens) (UniProt O94782); assay: Inhibitors of USP1/UAF1: Pilot qHTS (AID 504865); details: purified USP1/UAF1, Ub-rhodamine cleavage fluorescence; series mostly up to 54.9 µM;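 note: rhodamine fluorescence freed from ubiquitin-rhodamine substrate followed over time; top concentration of the series differs between compounds; % is set by controls: 0 for no effect and ±100 for the full control effect; nearly all actives have a fitted effect of over 35% in size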
Ubiquitin carboxyl-terminal hydrolase 1 (Homo sapiens), sequence (O94782 whole entry, looked up): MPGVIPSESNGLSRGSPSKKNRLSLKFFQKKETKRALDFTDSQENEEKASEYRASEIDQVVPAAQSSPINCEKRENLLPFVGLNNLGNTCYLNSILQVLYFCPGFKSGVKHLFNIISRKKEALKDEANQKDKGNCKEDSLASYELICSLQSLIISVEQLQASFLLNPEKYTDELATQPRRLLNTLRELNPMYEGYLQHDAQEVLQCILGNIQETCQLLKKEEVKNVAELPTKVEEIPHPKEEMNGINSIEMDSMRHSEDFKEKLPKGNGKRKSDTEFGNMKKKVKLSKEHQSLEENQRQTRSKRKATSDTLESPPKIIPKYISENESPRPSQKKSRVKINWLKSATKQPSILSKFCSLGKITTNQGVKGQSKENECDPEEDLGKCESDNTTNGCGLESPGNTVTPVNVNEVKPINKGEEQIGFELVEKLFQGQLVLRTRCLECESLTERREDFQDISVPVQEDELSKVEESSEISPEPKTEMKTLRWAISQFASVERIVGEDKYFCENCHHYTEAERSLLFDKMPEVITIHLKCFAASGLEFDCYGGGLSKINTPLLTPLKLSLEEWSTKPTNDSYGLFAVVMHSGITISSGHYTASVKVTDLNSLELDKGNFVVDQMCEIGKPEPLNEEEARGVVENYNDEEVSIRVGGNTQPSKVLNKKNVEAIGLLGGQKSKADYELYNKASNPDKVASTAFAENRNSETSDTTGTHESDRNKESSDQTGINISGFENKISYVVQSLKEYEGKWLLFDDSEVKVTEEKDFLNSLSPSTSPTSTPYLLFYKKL
In short: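 USP1/UAF1 complex (1nM) preincubated with compound 15 min at room temperature, then Ub-Rho substrate (150nM final) added. Fluorescence read kinetically at 480/540 nm, 6 reads every 60 seconds. Buffer: 50mM HEPES pH 7.8, 0.5mM EDTA, 0.1 mg/ml BSA, 1mM TCEP, 0.01% Tween-20.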

[10] = biological target: Luciferin 4-monooxygenase (Photinus pyralis) (UniProt P08659); assay: Biochemical firefly luciferase enzyme assay for NPC (AID 624030);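 note: purified P. pyralis luciferase at 10 nM with luciferin and ATP substrate; 0% = DMSO and -100% = full luciferase inhibition by PTC124 control; nearly all actives have a fitted effect of over 70% in size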; details: purified P. pyralis luciferase, luminescence, 5 min; series mostly up to 58.6 µM
Luciferin 4-monooxygenase (Photinus pyralis), sequence (P08659 whole entry, looked up): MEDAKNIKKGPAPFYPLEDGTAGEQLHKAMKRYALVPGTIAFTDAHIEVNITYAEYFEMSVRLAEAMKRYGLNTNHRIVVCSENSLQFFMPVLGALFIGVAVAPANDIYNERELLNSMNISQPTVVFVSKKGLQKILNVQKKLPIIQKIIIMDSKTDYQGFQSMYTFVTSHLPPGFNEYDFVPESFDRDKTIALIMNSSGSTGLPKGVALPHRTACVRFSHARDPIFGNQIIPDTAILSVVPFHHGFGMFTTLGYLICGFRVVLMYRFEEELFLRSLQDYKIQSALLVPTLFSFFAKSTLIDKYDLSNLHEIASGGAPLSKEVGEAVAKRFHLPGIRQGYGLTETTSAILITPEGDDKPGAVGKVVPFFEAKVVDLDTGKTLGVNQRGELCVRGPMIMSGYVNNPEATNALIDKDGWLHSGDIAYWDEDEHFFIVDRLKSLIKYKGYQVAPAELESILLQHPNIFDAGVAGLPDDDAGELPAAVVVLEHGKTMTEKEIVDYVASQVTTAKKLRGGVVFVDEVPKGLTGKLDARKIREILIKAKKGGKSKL
In short: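 Counter-screen for direct inhibition of the luciferase enzyme by approved-drug library compounds, run at 10 nM enzyme in 50 mM Tris acetate (final). Luminescence was read within 5 min of enzyme-buffer addition and normalized to PTC124 versus DMSO (0%).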

[11] = qHTS profiling for inhibitors of Plasmodium falciparum proliferation (AID 504749); note: potency is the fitted concentration of half-maximal effect;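 for activity, negative = inhibition: 0% = DMSO vehicle and full inhibition = artemisinin control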; for all read-outs here: nearly all actives have a fitted effect of over 60% in size; details: P. falciparum in erythrocytes, SYBR Green DNA, 72 h; for activity, negative = inhibition: at 12.8 µM (top of the series)
In short: (§1)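 Fluorescence of SYBR Green-bound parasite DNA, read at 485/535 nm, served as the growth measure. Infected erythrocytes were cultured with compound 72 h; artemisinin (0.29 uM) and DMSO wells defined the normalization range.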

CP238 = assay: as above; details: P. falciparum in erythrocytes, SYBR Green DNA, 72 h; series mostly up to 12.8 µM
In short: as §1

CP262 = assay: as above; details: P. falciparum in erythrocytes, SYBR Green DNA, 72 h; series mostly up to 12.8 µM
In short: as §1

CP325 = assay: as above; details: P. falciparum in erythrocytes, SYBR Green DNA, 72 h; series mostly up to 12.8 µM
In short: as §1

ECU = assay: as above; details: P. falciparum in erythrocytes, SYBR Green DNA, 72 h; series mostly up to 12.8 µM
In short: as §1

FAB9 = assay: as above; details: P. falciparum in erythrocytes, SYBR Green DNA, 72 h; series mostly up to 12.8 µM
In short: as §1

HB3 = assay: as above; details: P. falciparum in erythrocytes, SYBR Green DNA, 72 h; series mostly up to 12.8 µM
In short: as §1

JCK = assay: as above; details: P. falciparum in erythrocytes, SYBR Green DNA, 72 h; series mostly up to 12.8 µM
In short: as §1

[12] = biological target: Cytochrome P450 1A2 (Homo sapiens) (UniProt P05177); assay: p450-cyp1a2 (AID 410; calls by dose curve; note: potency is the fitted concentration of half-maximal effect;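 for activity change, negative = inhibition: -100% = full effect of reference inhibitor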); details: recombinant CYP1A2, luciferin-ME demethylation, luminescence; series mostly up to 57 µM
Cytochrome P450 1A2 (Homo sapiens), sequence (P05177 whole entry, looked up): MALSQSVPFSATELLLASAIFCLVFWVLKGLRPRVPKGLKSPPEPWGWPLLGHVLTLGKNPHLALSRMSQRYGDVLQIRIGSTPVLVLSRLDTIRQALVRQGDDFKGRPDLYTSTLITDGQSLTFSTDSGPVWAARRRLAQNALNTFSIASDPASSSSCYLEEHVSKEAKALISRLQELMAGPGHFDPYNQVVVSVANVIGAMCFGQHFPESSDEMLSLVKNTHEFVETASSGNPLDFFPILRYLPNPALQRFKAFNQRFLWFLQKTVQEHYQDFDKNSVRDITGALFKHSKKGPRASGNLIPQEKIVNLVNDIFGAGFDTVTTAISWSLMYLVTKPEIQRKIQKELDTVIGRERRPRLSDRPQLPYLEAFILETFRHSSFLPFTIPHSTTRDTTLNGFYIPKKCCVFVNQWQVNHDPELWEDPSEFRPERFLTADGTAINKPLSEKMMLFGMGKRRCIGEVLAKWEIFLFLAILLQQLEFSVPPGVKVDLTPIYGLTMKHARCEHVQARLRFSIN
In short: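 Read-out is luminescence from luciferin produced by CYP1A2 demethylation of Luciferin-ME (100uM, at Km). Detection reagent stopped the 60 min NADPH-dependent reaction; signals were normalized to 57 uM furafylline.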

[13] = biological target: Cytochrome P450 3A4 (Homo sapiens) (UniProt P08684); assay: qHTS Assay for Activators of Cytochrome P450 3A4 (AID 885); details: recombinant CYP3A4, Luciferin-PPXE luminescence, 60 min; series mostly up to 57.1 µM; note: nearly all actives have a fitted effect of over 65% in size
Cytochrome P450 3A4 (Homo sapiens), sequence (P08684 whole entry, looked up): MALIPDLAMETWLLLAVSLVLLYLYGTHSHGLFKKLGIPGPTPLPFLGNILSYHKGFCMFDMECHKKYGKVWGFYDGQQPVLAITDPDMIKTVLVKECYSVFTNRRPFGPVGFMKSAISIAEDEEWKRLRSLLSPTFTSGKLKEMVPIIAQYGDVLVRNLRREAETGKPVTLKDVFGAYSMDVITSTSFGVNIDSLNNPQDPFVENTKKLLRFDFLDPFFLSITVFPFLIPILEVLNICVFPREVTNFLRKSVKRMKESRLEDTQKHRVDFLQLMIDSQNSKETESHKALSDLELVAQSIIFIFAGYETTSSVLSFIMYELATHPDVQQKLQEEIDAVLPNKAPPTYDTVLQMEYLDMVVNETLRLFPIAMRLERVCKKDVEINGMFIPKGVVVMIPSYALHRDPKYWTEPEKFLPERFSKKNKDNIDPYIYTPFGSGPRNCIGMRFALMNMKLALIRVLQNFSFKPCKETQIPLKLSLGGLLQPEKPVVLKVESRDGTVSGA
In short: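 CYP3A4 activity: Luciferin-PPXE O-dealkylation, 25uM substrate, 200mM KPO4, RT throughout. Read-out is luciferase luminescence; higher values reflect activation.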

[14] = measured here: cell count channel max response
[15] = measured here: lipid channel max response
[16] = at 7.69 µM (top of the series) unless noted

CCN(CC)CCC[C@H](C)Nc1ccnc2cc(Cl)ccc12
-15.4%: max response [8, 14]
inactive: activity change, negative = inhibition ([1]; at 17.2 µM (top of the series)) 13.4% | activity change, negative = inhibition ([1]; at 38 µM (top of the series)) 1.88% | activity change, negative = inhibition ([2]; at 17.2 µM (top of the series)) -9.2% | activity change, negative = inhibition ([2]; at 38 µM (top of the series)) -24.9% | activity, negative = inhibition ([3]; at 17.2 µM (top of the series)) 3.07% | activity, negative = inhibition ([3]; at 38 µM (top of the series)) 15.2% | Potency [4] > 46 µM and > 20.6 µM | Potency [5] > 46 µM and > 20.6 µM | Potency [6] | Potency [7] | activity change, negative = inhibition [8] -0.708% | Potency [9] | outcome [10]
active: Potency ([11]; parasite line A) 158 nM | Potency ([11]; parasite line B) 316 nM | Potency (CP238) 10000 nM | Potency (CP262) 2390 nM | Potency (CP325) 7570 nM | Potency (ECU) 2240 nM | Potency (FAB9) 141 nM | Potency (HB3) 316 nM | Potency (JCK) 10000 nM
-16%: max response [8, 15]

CN1[C@@H](CC(=O)c2ccccc2)CCC[C@@H]1C[C@@H](O)c1ccccc1
-6.57%: max response [8, 14]
inactive: activity change, negative = inhibition ([1]; at 17.2 µM (top of the series)) -1.05% | activity change, negative = inhibition ([1]; at 38 µM (top of the series)) 6.06% | activity, negative = inhibition ([3]; at 17.2 µM (top of the series)) 0.159% | activity, negative = inhibition ([3]; at 38 µM (top of the series)) -8.54% | Potency [6] | Potency [7] | activity change, negative = inhibition [8] -0.989% | Potency [9]
active: Potency [12] 31.6 µM and 5.01 µM
-6.75%: max response [8, 15]

C[C@@H](CN(C)C)CN1c2ccccc2CCc2ccccc21
active: activity change, negative = inhibition ([1]; at 17.2 µM (top of the series)) 77.9% [activator] | activity change, negative = inhibition ([1]; at 38 µM (top of the series)) 90.9% [activator]
-16.4%: max response [8, 15]
inactive: Potency [12] | activity, negative = inhibition ([3]; at 17.2 µM (top of the series)) 1.59% | activity, negative = inhibition ([3]; at 38 µM (top of the series)) -7% | Potency [6] | Potency [7] | Potency [13] | activity change, negative = inhibition [8] -5.99% | Potency [9] | outcome [10] | activity, negative = inhibition ([11]; parasite line A) -6.2% | Potency (CP238) | Potency (CP262) | Potency (CP325) | Potency (ECU) | Potency (FAB9) | Potency (HB3) | Potency (JCK)
-11.8%: max response [8, 14]

CC1(C)O[C@@H]2C[C@H]3[C@H]4C[C@H](F)C5=CC(=O)C=C[C@@]5(C)[C@@H]4[C@H](O)C[C@]3(C)[C@]2(C(=O)CO)O1
-28.6%: max response [8, 15]
active: Potency [4] 3.95 nM | Potency [5] 4.85 nM
-24%: max response [8, 14]
inactive: activity change, negative = inhibition [1, 16] 21.4% [at 17.2 µM] | Potency [12] | activity change, negative = inhibition [2, 16] -5.12% [at 17.2 µM] | activity, negative = inhibition [3, 16] -5.69% [at 17.2 µM] | Potency [7] | Potency [13] | activity change, negative = inhibition [8] -4.94% | outcome [10] | activity, negative = inhibition ([11]; parasite line A) -1.94% | activity, negative = inhibition ([11]; parasite line B) 13.2% | Potency (CP238) | Potency (CP262) | Potency (CP325) | Potency (ECU) | Potency (FAB9) | Potency (HB3) | Potency (JCK)
